Measurements: PubChem BioAssay
“And” between values parts separate entries of the source, which are not always exact repeats. Equal entries are not always repeated. Records with an inconclusive call do not appear. The source made the active and inactive calls.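 How the source made its calls, unless noted: active means GFP response above 150% of the DMSO control; inconclusive means fewer than 70 events counted in any yeast strain; inactive means the rest.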

How the values were obtained:
[1] = rapamycin-like changes in RPL19A-GFP expression – cell-based, S. cerevisiae, multiplex flow cytometry, primary screen (AID 1862; in the data active means percent of DMSO control GFP below about 86%;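 further: lower values mimic rapamycin by blocking the RPL19A rise seen in DMSO cells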); conditions: S. cerevisiae RPL19A-GFP strain, flow cytometry fluorescence, 3 h; at 10 µM; stronger effect = lower value
[2] = TOR pathway GLN3 branch reporter MEP2-GFP changes – S. cerevisiae, multiplex flow cytometry, primary screen (AID 1867;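 active means GFP response, as percent of the DMSO control, above the screen-wide mean plus 3 SD, about 139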;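 further: median GFP channel fluorescence of barcode-gated MEP2-GFP cells measured by flow cytometry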); conditions: S. cerevisiae MEP2-GFP strain, 3 h, at 10 µM, stronger effect = higher value, 100% means same as DMSO wells
[3] = TOR pathway RTG branch CIT2 reporter changes – S. cerevisiae, GFP fusion, multiplex flow cytometry, primary screen (AID 1870;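 active means percent response above a set limit, the screen-wide mean plus 3 SD, cut at about 130% in these data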;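 further: barcoded CIT2-GFP strain pooled with four other GFP strains with rapamycin as positive control; median GFP fluorescence per well over plate mean of DMSO wells so 100% = DMSO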); conditions: S. cerevisiae CIT2-GFP expression, 3 h, at 10 µM, stronger effect = higher value
[4] = TOR pathway LAP4-GFP level changes – S. cerevisiae, multiplex flow cytometry, primary screen (AID 1873;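 active means GFP signal, as percent of the solvent control, above the screen mean plus 3 SD, about 149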); conditions: S. cerevisiae LAP4-GFP expression, 3 h, at 10 µM, stronger effect = higher value
[5] = yeast AGP1-GFP level changes, GLN3 branch – cell-based, multiplex flow cytometry, S. cerevisiae, primary screen (AID 1887;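 active means GFP signal above the screen-wide mean plus 3 SD, that is over about 124.5% of the solvent control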;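 further: AGP1-GFP fusion strain of S. cerevisiae within a five-strain barcoded multiplex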); conditions: 3 h, at 10 µM, stronger effect = higher value
[6] = hit retest on RPL19A-GFP reporter strain – cell-based, S. cerevisiae, flow cytometry, cherry picks, mother/daughter gates, confirmation (AID 2270;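 active means GFP response below 50% of the DMSO control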); conditions: 3 h, at 10 µM, stronger effect = lower value, 100 = same GFP as DMSO wells
[7] = yeast TOR pathway reporter LAP4-GFP change – cell-based, cherry picks, flow cytometry, mother/daughter gates, confirmation (AID 2271);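 further: ratio of sample to DMSO plate mean so 100% equals DMSO level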; conditions: S. cerevisiae LAP4-GFP strain, 3 h, at 10 µM, stronger effect = higher value, 100 means same as DMSO control
[8] = TOR pathway reporter MEP2-GFP, retest of hits – S. cerevisiae, flow cytometry GFP, cherry picks, confirmation (AID 2272;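 active means GFP response above 150% of the DMSO control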;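 further: ratio of well signal to plate DMSO mean so 100% equals DMSO level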); conditions: S. cerevisiae MEP2-GFP strain, 3 h, at 10 µM, stronger effect = higher value
[9] = TOR pathway CIT2 reporter hit retest – S. cerevisiae, GFP fusion, cherry picks, mother/daughter gates, confirmation (AID 2274;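 active means GFP response above 150% of the DMSO level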); conditions: S. cerevisiae CIT2-GFP strain, flow cytometry, 3 h, at 10 µM, stronger effect = higher value
[10] = reduced mouse 2C T cell binding to pMHC/ICAM-1 vesicles – MLPCN validation set, flow cytometry, LFA-1/ICAM-1 modulator project, pilot screen (AID 2523;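 active means response below a set limit, under 55% cells CD8-positive and vesicle-bound, and CD8 cells' 90th-percentile brightness under 279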;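 on vesicle binding response: mean PE anti-B7-1 fluorescence of CD8+ cells relative to row control; 100% = QL9-loaded vesicles with DMSO vehicle in the same plate row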); conditions: 2C mouse CD8+ T cells, at 7 µM, stronger effect = lower value; double positive events: measured here: CD8+/vesicle+ event percentage
[11] = measured here: daughter cell gate
[12] = measured here: mother cell gate
[13] = measured here: mother cell gate response
[14] = measured here: daughter cell gate response

Row | SMILES | percent of DMSO control GFP [1] | GFP response vs DMSO [2] | percent response of DMSO control [3] | GFP response vs DMSO [4] | GFP response, % of DMSO [5] | GFP response vs DMSO [6] | GFP response vs DMSO [6, 11] | GFP response vs DMSO [6, 12] | GFP response relative to DMSO [7] | GFP response relative to DMSO [7, 13] | GFP response vs DMSO [8] | GFP response, % of DMSO [9] | GFP response, % of DMSO [9, 11] | GFP response, % of DMSO [9, 12] | double positive events [10] | vesicle binding response [10] | GFP response relative to DMSO [7, 14]
1 | O=[N+]([O-])c1ccc(O)c2ncccc12 | 99.7% (inactive) | 122% (inactive) | 81.5% (inactive) | 375% (active) | 152% (active) | 104% (inactive) | 99.8% | 99.2% | 274% (active) | 245% | 120% (inactive) | 138% (inactive) | 121% | 126% | 59.9% | 159% (inactive) | 
2 | COc1ccc(C2=CC(=O)C=CC2=O)cc1 | 84.7% (active) | 105% (inactive) | 68.5% (inactive) | 144% (inactive) | 91.9% (inactive) | 109% (inactive) | 114% | 104% | 119% (inactive) | 122% | 117% (inactive) | 108% (inactive) | 111% | 103% | 64.5% | 146% (inactive) | 120%
3 | C[C@]12CCC(=O)C=C1CC[C@@H]1[C@@H]2[C@@H](O)C[C@@]2(C)[C@H]1CC[C@]2(O)C(=O)CO | 108% (inactive) | 105% (inactive) | 111% (inactive) | 105% (inactive) | 111% (inactive) | 104% (inactive) | 102% | 104% | 96.2% (inactive) | 98.3% | 100% (inactive) | 104% (inactive) | 99.7% | 105% | 58.4% | 165% (inactive) | 98.7%
4 | C[C@]12CCC(=O)C=C1CC[C@@H]1[C@@H]2[C@@H](O)C[C@@]2(C)[C@H]1CC[C@]2(O)C(=O)COC(=O)CCC(=O)O | 104% (inactive) | 108% (inactive) | 110% (inactive) | 119% (inactive) | 108% (inactive) | 98% (inactive) and 96.4% (inactive) | 96.4% and 98.1% | 101% and 94.9% | 97.4% (inactive) and 99.2% (inactive) | 91.1% and 100% | 100% (inactive) | 96.5% (inactive) and 98.3% (inactive) | 94.8% and 99.1% | 92.3% and 97.3% | 43.7% | 165% (inactive) | 103% and 97.6%
5 | Cc1ccc2[nH]c3c(c2c1)CCNC3=O | 99.1% (inactive) | 95.9% (inactive) | 104% (inactive) | 91.3% (inactive) | 98.7% (inactive) | 101% (inactive) | 100% | 103% | 91.4% (inactive) | 94.2% | 100% (inactive) | 111% (inactive) | 106% | 114% | 57.6% | 187% (inactive) | 92.5%
6 | CN/C(=C/[N+](=O)[O-])NCCSCc1ccc(CN(C)C)o1 | 91.7% (inactive) | 150% (active) | 108% (inactive) | 83.6% (inactive) | 87.7% (inactive) | 100% (inactive) | 101% | 99.2% | 97.9% (inactive) | 96.1% | 107% (inactive) | 101% (inactive) | 105% | 99.7% | 64.5% | 123% (inactive) | 97.6%
7 | O=C1ON=C(c2ccc(Cl)cc2)/C1=C/c1ccc(O)cc1 | 108% (inactive) | 95.2% (inactive) | 112% (inactive) | 98.2% (inactive) | 87.4% (inactive) | 101% (inactive) | 105% | 96.8% | 90.2% (inactive) | 89% | 100% (inactive) | 111% (inactive) | 114% | 104% | 60.6% | 94.3% (inactive) | 95.6%
8 | O=C(NCCN1CCN(c2ccccc2)CC1)c1cccc(Br)c1 | 91.3% (inactive) | 158% (active) | 107% (inactive) | 88.6% (inactive) | 91.5% (inactive) | 97% (inactive) | 98% | 97.4% | 97.7% (inactive) | 96.5% | 102% (inactive) | 102% (inactive) | 100% | 101% | 41.8% | 59.1% (active) | 101%
9 | C[C@]12CCC(=O)C=C1[C@H](O)C[C@@H]1[C@@H]2[C@@H](O)C[C@@]2(C)[C@H]1CC[C@]2(O)C(=O)CO | 106% (inactive) | 105% (inactive) | 102% (inactive) | 102% (inactive) | 107% (inactive) | 99.1% (inactive) | 99.1% | 99.2% | 97.7% (inactive) | 95.6% | 99.5% (inactive) | 102% (inactive) | 104% | 101% | 63.9% | 182% (inactive) | 97.9%
10 | COc1ccc(C(=O)NCC2OCCc3ccccc32)cc1 (centres undefined) | 90% (inactive) | 150% (active) | 120% (inactive) | 107% (inactive) | 107% (inactive) | 96.4% (inactive) | 97.1% | 97.2% | 103% (inactive) | 104% | 102% (inactive) | 98.3% (inactive) | 99.1% | 97.3% | 64.3% | 122% (inactive) | 102%
